From PubChem BioAssay (NCI)
About 79,000 compounds went through this panel and 15% of them were active in at least one assay; those are over-represented in the sample as a whole. Rule as the data show it: active = growth inhibition above about 70%; inactive = the rest.

How the values were obtained:
[1] = NCI Yeast Anticancer Drug Screen. Data for the rad50 strain (AID 155);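 also: 0% = growth of vehicle-only cultures of the same strain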; settings: S. cerevisiae rad50 strain growth inhibition; at 50.0 µM; active compounds read high
In short: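 DNA repair mutant yeast, compound exposure, growth read-out; inhibition is taken relative to vehicle.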

[2] = NCI Yeast Anticancer Drug Screen. Data for the mec2-1 strain (AID 157); settings: S. cerevisiae mec2-1 strain, at 50.0 µM, active compounds read high
In short: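 Growth inhibition is read against vehicle-treated controls after compound exposure of the mec2-1 yeast strain, which is defective in DNA damage repair or cell cycle control.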

[3] = NCI Yeast Anticancer Drug Screen. Data for the sgs1 mgt1 strain (AID 161);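 also: 0% = growth of cultures given vehicle only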; settings: S. cerevisiae sgs1 mgt1 strain, at 50.0 µM, active compounds read high
In short: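 This yeast growth screen uses a strain with defined DNA-repair lesions; compound-treated growth is compared with vehicle-treated growth.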

[4] = NCI Yeast Anticancer Drug Screen. Data for the cln2 rad14 strain (AID 165);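 also: 0% = growth equal to vehicle treated cultures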; settings: S. cerevisiae cln2 rad14 strain, at 50.0 µM, active compounds read high
In short: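 Growth inhibition, relative to vehicle-treated controls, is the read-out. The test organism is a yeast strain with defined genetic alterations, cln2 rad14.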

[5] = NCI Yeast Anticancer Drug Screen. Data for the bub3 strain (AID 167); settings: S. cerevisiae bub3 mutant strain, at 50.0 µM, active compounds read high
In short: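 In this screen, a yeast mutant lacking normal mitotic checkpoint function is challenged with compound. Relative growth versus vehicle gives the inhibition value.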

[6] = NCI Yeast Anticancer Drug Screen. Data for the mlh1 rad18 strain (AID 175); settings: S. cerevisiae mlh1 rad18 strain growth inhibition; at 50.0 µM; active compounds read high
In short: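 Cells of a genetically altered yeast strain, deficient in DNA damage repair, were treated with compound. Their growth was then compared with that of vehicle-treated cultures to give inhibition.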

Measured: growth inhibition

Cc1cc2c(=O)cc(-c3ccc(C(=O)O)cc3)oc2c(C(=O)O)c1C
inactive: [1] 7.1% | [2] 4.3% | [3] 22.8% | [4] 29.8% | [5] 5.7% | [6] 10.5%

O=c1[nH]c2cc([N+](=O)[O-])ccc2nc1/C=C(\O)c1ccco1
inactive: [1] 7.7% | [2] -14.2% | [3] 7.9% | [4] -0.65% | [5] -18.7% | [6] 22.1%

O=C(Nc1ccc(Cl)cc1)Nc1nnc2nc(CC(=O)c3cccc([N+](=O)[O-])c3Cl)c(=O)[nH]n12
inactive: [1] -9.45% | [2] 11.4% | [3] 2.95% | [4] -0.4% | [5] 5.6% | [6] 9.55%

CN(C)NC(=O)CC#N
inactive: [1] -18.4% | [2] -1.55% | [3] -4.45% | [4] -4.3% | [5] -6% | [6] 2.75%

CCOC(=O)C(NC(=O)CC)(Nc1ccccc1OC)C(F)(F)F (stereo unspecified)
inactive: [1] -40.9% | [2] -28.6% | [3] -28.6% | [4] -17.3% | [5] -25.2% | [6] -31.5%

COC(=O)c1cc(=O)[nH]c2c1c(=O)[nH]c(=O)n2C
inactive: [1] 5.7% | [2] 9% | [3] -4.7% | [4] -39.2% | [5] 7.1% | [6] 21.4%

CC1(C)NN=C([N+](=O)[O-])C1c1ccccc1 (stereo unspecified)
inactive: [1] 5.95% | [2] 10.7% | [3] 7.2% | [4] -14.4% | [5] -11% | [6] 6.65%

CC(=O)CC(=O)N1CCCCCC1
inactive: [1] -0.65% | [2] -16.9% | [3] 0.5% | [4] 11.8% | [5] -13.3% | [6] 25.1%

CN(CN(C)N=Nc1ccc(Br)cc1)CN(C)N=Nc1ccc(Br)cc1
inactive: [1] -0.7% | [2] 19.6% | [3] 4.45% | [4] 23.2% | [5] 5.1% | [6] 15%

COc1ccc2c(C)cc(N/N=C(\C)C=O)nc2c1
inactive: [1] 19.9% | [2] 19.4% | [3] 18.8% | [4] 11.9% | [5] 10.8% | [6] -9.45%

COc1nc2nccc-2c2occn12
inactive: [1] -29.4% | [2] -11.2% | [3] -16.8% | [4] -27.5% | [5] -9.6% | [6] -29.1%

COc1ccc(/C=C2\N=C(c3ccccc3)OC2=O)c(Br)c1OC(C)=O
inactive: [1] -20.1% | [2] 0.7% | [3] -12.7% | [4] -12.3% | [5] -0.8% | [6] 14.3%

O=C(O)C1=NN(c2ccc(S(=O)(=O)O)cc2)C(=O)C1N=Nc1ccc(S(=O)(=O)O)cc1 (stereo unspecified)
inactive: [1] 7.3% | [2] -0.6% | [3] 17.1% | [4] 16.9% | [5] -1% | [6] 13%

COC(=O)c1cc(Cl)ccc1Br
inactive: [1] 17.4% | [2] 14.1% | [3] -0.05% | [4] 14.8% | [5] -3.85% | [6] 43%

C=C1C(=O)O[C@@H]2[C@@H]3[C@@H](C)C(=O)C=C[C@]3(C)CC[C@@H]12
inactive: [1] -15.9% | [2] -49.1% | [3] -11.2% | [4] 7.05% | [5] -35.6% | [6] -14.9%

CSc1nc(NC2OC(CO)C(O)C(O)C2O)c(I)c(=O)n1C (stereo unspecified)
inactive: [1] 3.15% | [2] 1.85% | [3] -5.3% | [4] -6.25% | [5] -1.75% | [6] 27.7%

CCOC(=O)CC/C(C)=N/NC(=O)c1ccc[n+](C)c1
inactive: [1] -11.8% | [2] -3.65% | [3] -1.95% | [4] -29% | [5] -3.05% | [6] 2.65%

CC(C)=C(C)CCC(C)CC(C)O (stereo unspecified)
inactive: [1] -2.9% | [2] -14% | [3] -0.05% | [4] -5.6% | [5] -5.9% | [6] -5.85%

c1ccc(-c2cc3ccccc3c(-c3ccccc3)c2-c2ccccc2)cc1
inactive: [1] -18.6% | [2] -1.75% | [3] -4.8% | [4] -1.85% | [5] -2.65% | [6] -15.9%

c1ccc(Cc2cc(-c3cc(Cc4ccccc4)[nH]n3)n[nH]2)cc1
inactive: [1] 22.2% | [2] 11.2% | [3] 19.4% | [4] 19.2% | [5] 5.4% | [6] 20.9%

COC1OCC(NC(=O)CNC(=O)CCCCCCCCCCCCC(C)C)C(O)C1O (stereo unspecified)
inactive: [1] 16.2% | [2] 5.55% | [3] 8.75% | [4] 32.5% | [5] -8.1% | [6] 18.6%
